# The list is not random: actives were taken first. Their share in the collection is about 4.1%.
# DAX1 inh-1: DAX1 (NR0B1) inhibitors, primary screen, cell-based, HEK293, Gal4-DAX1, luciferase luminescence; Nuclear receptor subfamily 0 group B member 1 (Homo sapiens), P51843; HEK293 Gal4-DAX1 luciferase reporter; inhibition, % at 6.75 µM; 340,000 compounds, 0.99% hits; AID 504766, 2011;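 active = inhibition above the mean over all tested compounds plus 3 SD, cut at about 4.2% in these data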;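 also: 0% = DAX1-transfected cells with DMSO and 100% = empty-vector control cells with DMSO; inhibition shows as a rise in luminescence from relieved DAX1 repression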
# Target sequence (P51843 207-470 limits assumed): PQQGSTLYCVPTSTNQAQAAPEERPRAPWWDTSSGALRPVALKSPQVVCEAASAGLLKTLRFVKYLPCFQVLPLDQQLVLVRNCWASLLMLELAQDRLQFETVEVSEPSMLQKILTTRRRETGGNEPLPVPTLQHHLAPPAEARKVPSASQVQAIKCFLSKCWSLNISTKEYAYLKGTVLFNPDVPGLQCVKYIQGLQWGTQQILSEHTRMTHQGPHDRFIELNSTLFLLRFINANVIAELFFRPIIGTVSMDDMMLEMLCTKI
# hgDAF-12 ag: H. glycines DAF-12 receptor agonists, primary screen, cell-based, luminescence, HEK293, GAL4 fusion, UAS-luciferase; Nuclear hormone receptor DAF-12 (Heterodera glycines), GAL4 fusion; 370,000 compounds, 1.8% hits; activation, % at 6.8 µM; HEK293 GAL4-hgDAF12 UAS-luciferase reporter, agonist luminescence; normalized to butyrate control; AID 687014, 2013;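 active = activation above a cutoff set at the mean of all screened compounds plus 3 SD, cut at about 10% in these data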;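 also: 0% = DMSO wells and 100% = sodium butyrate wells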
# DAX1 inh-2: DAX1 (NR0B1) inhibitors on StAR promoter, primary screen, cell-based, luminescence, SF-1 (NR5A1), full-length DAX-1; HEK293T StAR-luciferase reporter, SF-1/DAX-1 repression relief; inhibition, % at 6.8 µM; 370,000 compounds, 1.1% hits; AID 652010, 2013;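 active = inhibition above the mean over all tested compounds plus 3 SD, cut at about 3.6% in these data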;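 also: 0% = DAX-1 cells with DMSO and 100% = cells lacking DAX-1 with DMSO; higher inhibition means more luminescence from relief of DAX-1 repression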
# ssDAF12 agonist: S. stercoralis DAF-12 nuclear receptor activators, primary screen, cell-based, luminescence, HEK293, GRIP1 co-expression, lit1-tk-luc | Nuclear hormone receptor DAF-12 (Strongyloides stercoralis) | HEK293 ssDAF-12/GRIP1 lit1-tk-luc reporter; % of 3 µM dafachronic acid response | activation, % at 6.8 µM | 370,000 compounds, 1% hits;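 active = activation above the mean over all tested compounds plus 3 SD, cut at about 0.9% in these data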;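 also: 0% = DMSO-only wells and 100% = 3 µM delta7-dafachronic acid wells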
# hcDAF12 agonist: H. contortus DAF-12 nuclear receptor activators, primary screen, cell-based, luminescence, HEK293, lit1-tk-luc reporter; HEK293 hcDAF-12 lit1-tk-luc reporter; 0% DMSO, 100% Δ7-dafachronic acid; activation, % at 6.8 µM; 370,000 compounds, 1.4% hits;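 active = activation above the mean of all tested compounds plus 3 SD, cut at about 5.5% in these data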;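 also: 100% = response to 3 µM Δ7-dafachronic acid high control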
# An asterisk follows results filed as active; / = not tested or not shown.
SMILES,DAX1 inh-1,hgDAF-12 ag,DAX1 inh-2,ssDAF12 agonist,hcDAF12 agonist
CCCCCN(C(=O)Cc1c(C)n(CCCCC)c2ccccc12)c1ccc(Oc2cccnc2)c(C)c1,/,5,1,1,4
O=C(N/N=C/c1c[nH]c2ccccc12)c1[nH]c2ccc(Br)cc2c1-c1ccccc1,1,-2,2,1.4*,4
Cc1cc(C)cc(N(CC(=O)NC2CCC(C)CC2)S(=O)(=O)c2ccc(C(C)(C)C)cc2)c1 (stereo not given),/,8,1,0,1
CCC1(c2ccc(Cl)cc2)NC(=S)N(c2ccccc2)N1 (stereo not given),0,7,1,1,5.7*
CN1C2=N[C@@H](c3ccccc3)CC(=O)N2/C(=C\c2ccccc2)[C@H]1c1ccccc1,/,1,/,-1,-1
Nn1c(SCC(=O)NC2CCCCC2)nnc1-c1n[nH]c2c1CCC2,/,-4,-1,-1,-3
O=C(COC(=O)c1cncc(Br)c1)Nc1ccc(N2CCCCC2)cc1,1,1,-1,1.8*,4
COc1ccc(C(=O)/C=C/Nc2ccc(C)cn2)cc1OC,2,10,4.0*,0,3
Cc1ccc(-c2cc(C(=O)NN=Cc3c4ccccc4cc4ccccc34)[nH]n2)cc1C,/,2,1,-1,-1
CNc1cnn(-c2ccc(C)cc2)c(=O)c1Sc1ccc(C)cc1,0,-1,0,-1,0
COc1ccc(OC(=O)c2cnn(-c3ccccc3)c2C)cc1,2,13*,2,0,3
CCOC(=O)NC(=O)CSc1nc(-c2ccc(C)c(C)c2)cn1-c1ccccc1,1,10,2,0,5.7*
Brc1ccccc1OCCOc1cccc2cccnc12,0,-1,1,-1,0
Cc1cccc(CCN2C(Nc3ccccc3)=NC[C@@H]2CC(C)C)c1,6.7*,0,0,-1,0
COc1cccc(OC)c1C(=O)NC(=S)NNC(=O)[C@H]1C[C@@H]1c1ccccc1,0,3,0,1.7*,-1
Cc1nn(CCC(=O)NNC(=O)Nc2ccccc2F)c(C)c1[N+](=O)[O-],/,-1,0,-1,1
CC(C)(C)C(=O)NCCN1C(=O)S/C(=C\c2ccc([N+](=O)[O-])cc2)C1=O,-1,12*,-1,-1,-2
CCOC(=O)c1csc(NC(=O)C2CCCN(S(=O)(=O)c3ccccc3[N+](=O)[O-])C2)n1 (stereo not given),/,-4,-2,-2,-3
COc1ccc(C(=O)COC(=O)c2cccs2)cc1,2,11*,3.7*,0,2
COc1ccc(C(=O)Cn2nnc(-c3ccccc3F)n2)cc1,2,1,0,-1,-2
CCCCC1(C)Nc2ccccc2-c2nc3ccccc3n21 (stereo not given),3,11*,2,0,3
COc1ccc(CN2C(=O)N(c3ccc(OC)cc3)C(=O)C2CC(=O)Nc2ccccc2)cc1 (stereo not given),0,-1,-1,-1,1
O=C(Nc1ccc(F)cc1)NC1CCCCCCC1,0,12*,4,-1,0
O=c1cc(CN2CCN(c3cccc(C(F)(F)F)c3)CC2)nc2sccn12,/,1,0,-1,1
O=c1c2ccccc2nnn1CSc1nc2ccccc2[nH]1,3,11*,2,-1,0
SMILES,DAX1 inh-1,hgDAF-12 ag,DAX1 inh-2,ssDAF12 agonist,hcDAF12 agonist
C[C@@H]1CCCCO[C@@H](CN(C)C(=O)c2ccncc2)[C@@H](C)CN([C@H](C)CO)C(=O)c2cc(NC(=O)Cc3ccccc3)ccc2O1,1,11*,-1,-1,0
Cc1ccc(C(=O)NC2CCCCN(Cc3cccc(Cl)c3)C2=O)c(C)c1 (stereo not given),/,2,-1,-1,-2
CC(C)n1nnnc1C1c2ccccc2C(=O)N1Cc1cccc(F)c1 (stereo not given),/,-1,3.8*,-1,2
Nc1cccc(Oc2ccc3c(c2)C(=O)N(CC2CCCO2)C3=O)c1 (stereo not given),2,11*,0,-1,4
COP(=O)(O)C(C)NC(=O)OCc1ccccc1 (stereo not given),/,0,1,-1,0
COc1ccc(OCC(=O)Nc2nc3c(s2)CCCC3)cc1,0,-2,1,0,-1
COc1ccc(-c2coc3cc(OC)cc(O)c3c2=O)cc1,5.0*,10,2,-1,1
COC(=O)CN1CCN(C(=O)c2nocc2C)CC1,/,1,1,-2,-1
Cc1ccc(S(=O)(=O)N2CCN(c3cnn(C)c(=O)c3Cl)CC2)cc1,0,-1,-1,-2,-1
COc1ccc(-c2nnc(N(C)C(=O)C3CCOC3)s2)cc1 (stereo not given),1,6,0,-1,0
Cn1c(C(=O)c2ccccc2)nc2ccccc21,2,2,0,-1,3
Cc1ccc2c(c1)Oc1ccc([N+](=O)[O-])cc1C(=O)N2,-1,2,0,0,6.1*
CCCc1cc(C(=O)NCCc2ccccc2)no1,0,11*,4,-1,4
O=C(/C=C/c1ccco1)NC1=NCCS1,1,7,2,0,4
CCN1C(=S)SC(=O)C1=C1C=C(C)N(CCO)C(C)=C1,4,12*,3.8*,0,2
Cc1ccc2nc(SCC(=O)N3CCOCC3)[nH]c2c1,1,8,3,0,2
CCN1CCCCC(NC(=O)c2ccccc2OC)C1=O (stereo not given),/,2,-2,-1,0
Cc1ccc(S(=O)(=O)N2CCN(c3cnn(-c4ccccc4)c(=O)c3Cl)CC2)cc1,4.7*,0,1,-1,0
COc1ccc(-c2nc(CCl)cs2)cc1,-1,5,2,0,4
C/C(C=NNC(=O)CSc1nnc(-c2ccc(Cl)cc2)n1-c1ccc(C)cc1)=C\c1ccccc1,/,-3,1,-1,3
COc1ccc(NC(=O)c2ccc(C)cc2)c(OC)c1,1,12*,1,0,4
CS(=O)(=NS(=O)(=O)c1ccc(Cl)cc1)c1ccccc1 (stereo not given),4.3*,3,0,-2,0
O=C(Nc1ccc(Cl)cc1)OC1CCC12CCC(c1ccccc1)CC2 (stereo not given),/,0,-2,-2,-2
O=C(c1cc2c([nH]c1=O)CCCC2)N1CCc2c([nH]c3ccccc23)C1c1ccccc1F (stereo not given),0,0,0,1,2
CC(c1nccs1)N(C)C(=O)CCc1nnc(Cc2c[nH]c3ccccc23)o1 (stereo not given),0,-4,-1,3.5*,2
CC(C)[C@H](NC(=O)c1ccccc1Cl)C(=O)OCc1cc([N+](=O)[O-])cc2c1OCOC2,-1,-1,0,1.0*,-1

# Screens as filed in PubChem.
